Sampled rows, rich in hits. Any-hit rate of the full collection: about 19%.
TDP1 block – qHTS Assay for Inhibitors of Tyrosyl-DNA Phosphodiesterase (TDP1). Tyrosyl-DNA phosphodiesterase 1 (Homo sapiens), Q9NUW8. recombinant TDP1, AlphaScreen DNA substrate cleavage. Potency, µM (top dose mostly 130 µM), inactives show top-dose activity change, negative = inhibition, hits mostly inhibitors. hit rate 0.28% among 350,000; note: potency is the fitted concentration of half-maximal effect; % is set by controls: 0 for no effect and ±100 for the full control effect; nearly all actives have a fitted effect of over 40% in size
Target sequence (Q9NUW8 whole entry, looked up): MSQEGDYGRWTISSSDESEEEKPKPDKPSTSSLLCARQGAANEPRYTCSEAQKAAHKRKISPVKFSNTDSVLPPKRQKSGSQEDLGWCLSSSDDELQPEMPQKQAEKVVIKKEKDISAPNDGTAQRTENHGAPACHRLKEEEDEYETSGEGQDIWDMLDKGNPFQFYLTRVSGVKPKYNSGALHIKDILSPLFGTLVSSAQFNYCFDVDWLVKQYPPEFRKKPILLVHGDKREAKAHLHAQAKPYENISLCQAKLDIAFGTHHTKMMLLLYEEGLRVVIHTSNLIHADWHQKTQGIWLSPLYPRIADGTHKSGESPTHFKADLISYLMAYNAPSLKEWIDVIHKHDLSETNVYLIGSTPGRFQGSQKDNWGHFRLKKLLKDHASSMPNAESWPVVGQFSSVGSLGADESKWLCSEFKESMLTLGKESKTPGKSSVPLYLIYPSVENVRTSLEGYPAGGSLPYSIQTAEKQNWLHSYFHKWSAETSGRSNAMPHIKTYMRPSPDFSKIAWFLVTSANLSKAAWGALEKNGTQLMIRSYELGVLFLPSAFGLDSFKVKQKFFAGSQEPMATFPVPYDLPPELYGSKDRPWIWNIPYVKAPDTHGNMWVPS
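Compounds were preincubated with Tdp1 (1 nM final) for 15 min at room temperature before substrate (15 nM final) started a 5 min reaction; beads (10 ug/ml final) were then added for 10 min before AlphaScreen detection.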
DT40 TDP1 CPT – qHTS for Inhibitors of human tyrosyl-DNA phosphodiesterase 1 (TDP1): qHTS in cells in presence of CPT; hit rate 12% among 420,000; AID 686979, 2013; chicken DT40 Tdp1-/-;hTDP1 cells + 20 nM CPT, ATP luminescence, 48 h; Potency, µM (highest dose often 46.2 µM), without a hit: at the highest dose activity change, negative = growth inhibition, most hits filed as inhibitors; note: potency is the fitted concentration of half-maximal effect; % is set by controls: 0 for no effect and ±100 for the full control effect; nearly all actives have a fitted effect of over 55% in size
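Chicken DT40 Tdp1-/- cells stably complemented with human TDP1 were seeded at 400 cells/well in medium containing 20 nM camptothecin, exposed to pin-transferred compounds, and grown at 37 °C for at least 48 hr. Viability was read as ATP luminescence.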
IL-1B inflam inh – qHTS for Inhibitors of Inflammasome Signaling: IL-1-beta AlphaLISA Primary Screen | THP-1 LPS/ATP IL-1B secretion, AlphaLISA, 16 h; hits give low values | activity change, % at 57.5 µM | hit rate 4.7% among 360,000; in the data active = activity change below about -50%; inconclusive = mostly about -30% to -49%; note: % is set by controls: 0 for no effect and ±100 for the full control effect
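THP-1 cells pretreated 1 hr with compounds (up to 57.5 uM final), then stimulated with LPS (250 ng/mL final) plus ATP (1.25 mM final); secreted IL-1B measured by AlphaLISA after 16 hr, decreased signal indicating inhibition.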
TGFb SMAD3 inh – qHTS for Inhibitors of TGF-b. HepG2 CAGA-GFP TGF-b/SMAD3 reporter, GFP fluorescence, 18 h; TGF-beta stimulated, 500 pg/mL final. Potency, µM (top dose mostly 46.1 µM), for inactives: top-dose activity, negative = inhibition, most hits filed as inhibitors. hit rate 1.2% among 410,000; note: potency is the fitted concentration of half-maximal effect; % is set by controls: 0 for no effect and ±100 for the full control effect; nearly all actives have a fitted effect of over 65% in size
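Using HEPG2 CAGA-GFP reporter cells at 1000 cells/well, we pinned test compounds, stimulated with recombinant TGF-beta (500 pg/mL final) and measured total well GFP after 18 h.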
TDP1 cell noCPT – qHTS for Inhibitors of human tyrosyl-DNA phosphodiesterase 1 (TDP1): qHTS in cells in absence of CPT. DT40 Tdp1-/- hTDP1 cells, no CPT, ATP luminescence, 48 h. Potency, µM (top dose mostly 46.2 µM), for inactives: top-dose activity change, negative = growth inhibition, usual class: inhibitors. hit rate 15% among 420,000. AID 686978, 2013; note: potency is the fitted concentration of half-maximal effect; % is set by controls: 0 for no effect and ±100 for the full control effect; nearly all actives have a fitted effect of over 55% in size
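Growth kinetics read by CellTiter-Glo luminescence after ≥48 hr at 37 °C. Cells: DT40 Tdp1-/- stably carrying human TDP1, 400 per well, compound exposure in the absence of CPT (DMSO vehicle).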
HepG2 viability – qHTS for Inhibitors of TGF-b: Cytotox Counterscreen | AID 588856, 2011 | hit rate 0.76% among 410,000 | HepG2 CAGA-GFP viability, ATP luminescence, 18 h | Potency, µM (highest dose often 46.1 µM), without a hit: top-dose activity change, negative = cytotoxicity, usual class: cytotoxic; note: potency is the fitted concentration of half-maximal effect
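HepG2 CAGA-GFP cells (1000/well, DMEM with 1% FBS) received compound, then TGF-beta at 500 pg/mL final, and were incubated 18 hours at 37 degrees C. Viability was read by CellTiter-Glo luminescence. Media-only wells were set as complete cell-killing and DMSO as no toxicity.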
The depositor's hits bear a star; i = inactive; ? = inconclusive; / = no result shown; [ ] = remark or other dose. Unless noted, calls come from the whole dose curve; as a rule, active = well fitted curve in the direction sought with a large enough effect; inconclusive = small, poorly fitted or top-dose-only effect, or another doubt; inactive = no such curve, though single readings can be large; an effect the other way counts as inactive or inconclusive.

SMILES	TDP1 block	DT40 TDP1 CPT	IL-1B inflam inh	TGFb SMAD3 inh	TDP1 cell noCPT	HepG2 viability
COC(=O)c1cc(NC(=O)CCc2c(C)nc3nc(C)nn3c2C)cc(C(=O)OC)c1	5%	1%	/	-8%	-30%	-6%
COc1ccc(C(=O)/C=C2\C(=O)Nc3ccc(Br)cc32)cc1	/	2.9µM*	-99*	?	18µM*	-43%
CCOc1ccc2ncc3c(-c4ccccc4)nn(CC(=O)Nc4cccc(F)c4)c3c2c1	3%	-7%	/	1%	-11%	3%
COc1cccc(C2=CC(c3ccccc3)n3nnnc3N2)c1 (centres undefined)	0%	5.8µM*	7	7%	3.7µM*	-31%
CC(C)c1cnc2c(c1SCC(=O)Nc1cccc(F)c1)c(=O)n(C)c(=O)n2C	3%	?	/	?	15µM*	-34%
COCCNC(=O)Cc1c(C)c2c(cc(C)c3c(C)coc32)oc1=O	/	-22%	-4	-13%	?	-5%
Cc1c(C(=O)NCC(c2ccc(Cl)cc2)N2CCOCC2)oc2ccccc12 (centres undefined)	2%	16µM*	/	?	23µM*	-9%
CCOC(=O)CN1C(=O)C(C)(C)Oc2ccc(C(=O)Nc3ccccc3OC)cc21	5%	16µM*	36	-24%	23µM*	1%
Nc1ccc2nc3c(=O)n(CCc4ccccc4)c(=O)[nH]c3nc2c1	-1%	-8%	/	104%	?	-17%
Cc1ccccc1NC(=S)N(CCN1CCCCC1)Cc1ccco1	2%	-28%	16	-1%	?	0%
C(=C\c1ccccc1)/CN1CCN(C(c2cccc3ccccc23)c2nnnn2Cc2ccccc2)CC1 (centres undefined)	/	16µM*	?	?	16µM*	-2%
COc1ccc(C(=O)NC(C(=O)N2CCN(C/C=C/c3ccccc3)CC2)C(C)C)cc1 (centres undefined)	/	18µM*	-25	-7%	?	-10%
CCCC1=NN2C(=N)/C(=C\c3cc(C)n(Cc4ccccc4)c3C)C(=O)N=C2S1	9%	5%	-1	?	15%	-27%
O=C(C1COc2ccccc2O1)N1CCN(c2nc3ccccc3s2)CC1 (centres undefined)	4%	?	i	-18%	?	-2%
CC1(C)SC(=S)N(NC(=O)Nc2cccc3ccccc23)C1N(O)C(=O)Nc1ccccc1 (centres undefined)	8%	?	-25	?	16µM*	-50%
CCOC(=O)C1=C(COC(=O)CNS(=O)(=O)c2ccc(C)cc2)NC(=O)NC1C (centres undefined)	4%	-15%	i	25%	-6%	-8%
Cc1ccccc1-c1n[nH]c(=S)n1/N=C/C=C/c1ccco1	/	?	14	-12%	18µM*	-47%
c1ccc2c(NCCCN3CCOCC3)c3ccccc3nc2c1	-4%	/	/	/	/	/
Cc1ccc(S(=O)(=O)N(C(=O)c2ccncc2)c2ccc(OC(=O)c3ccncc3)c3ccccc23)c(C)c1	8%	4.6µM*	42	?	3.7µM*	-8%
CCOc1ccc(NC(=O)Nc2cc(OCC(F)(F)F)cc(OCC(F)(F)F)c2)cc1	0%	2.9µM*	-3	-16%	2.9µM*	-16%
O=C(Nc1ccc(Br)cc1)N1CCC(CN2CCCC2)CC1	6%	?	/	0%	-13%	-4%
Cc1cc2c(c(-c3ccc(Cl)cc3)c1)OC(CNC(=O)Cc1c(C)noc1C)C2 (centres undefined)	/	0%[9.04 µM]	/	/	-18%	/
O=C(Nc1ccc(S(=O)(=O)N2CCC(c3nc4ccccc4s3)CC2)cc1)c1ccccc1	9%	3%	/	-6%	4%	2%
COc1ccc(OC)c(-c2cc(Cl)c3c(c2)CC(CNC(=O)[C@@H]2CCCN2C(C)=O)O3)c1 (some centres undefined)	/	20%[9.04 µM]	/	/	-15%	/
COc1cccc(NS(=O)(=O)c2ccc3c(c2)CCCN3C(C)=O)c1	2%	?	25	4%	?	-18%
SMILES	TDP1 block	DT40 TDP1 CPT	IL-1B inflam inh	TGFb SMAD3 inh	TDP1 cell noCPT	HepG2 viability
Cc1ccc(C2N3CC4(C)CN2CC(c2ccccc2)(C3)C4=O)cc1 (centres undefined)	7%	?	/	?	?	-5%
CCCc1ccc(C(=O)CN2C(=O)C(=O)N(C3CCCC3)C2=O)cc1	0%	-14%	17	5%	2%	-13%
CN(CC(=O)Nc1cccc(F)c1)C(=O)c1ccccc1-n1cnnn1	-2%	0%	29	-3%	11%	-5%
CCC(=O)N1c2ccccc2CC1C(=O)NCc1ccc(OC(C)C)cc1 (centres undefined)	1%	?	/	-7%	?	2%
CCC(C(=O)c1ccc2ncccc2c1)c1ccccc1 (centres undefined)	-5%	15µM*	35	?	16µM*	-41%
CCOc1ccc(CNC(=S)N/N=C\c2ccc([N+](=O)[O-])cc2)cc1	6%	16µM*	-2	?	8.2µM*	-69%

Assay outcomes from PubChem.
